From PubChem BioAssay (NCI)
About 79,000 compounds went through this panel and 15% of them were active in at least one assay; those are over-represented in the sample as a whole. Rule as the data show it: active = growth inhibition above about 70%; inactive = the rest.

Key:
[1] = NCI Yeast Anticancer Drug Screen. Data for the rad50 strain (AID 155);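 also: 0% = growth of vehicle-only cultures of the same strain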; details: S. cerevisiae rad50 strain growth inhibition; at 50.0 µM; stronger effect = higher value
How it was run: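 Vehicle-treated cultures provide the reference for the growth inhibition reported for compound-exposed, repair-deficient yeast.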

[2] = NCI Yeast Anticancer Drug Screen. Data for the mec2-1 strain (AID 157); details: S. cerevisiae mec2-1 strain, at 50.0 µM, stronger effect = higher value
How it was run: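 Using mec2-1 yeast: add compound, measure growth, express inhibition versus vehicle-treated cultures.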

[3] = NCI Yeast Anticancer Drug Screen. Data for the sgs1 mgt1 strain (AID 161);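 also: 0% = growth of cultures given vehicle only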; details: S. cerevisiae sgs1 mgt1 strain, at 50.0 µM, stronger effect = higher value
How it was run: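 Yeast cells carrying a defined DNA-repair defect were exposed to test compounds. Growth inhibition was measured relative to vehicle-treated controls.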

[4] = NCI Yeast Anticancer Drug Screen. Data for the cln2 rad14 strain (AID 165);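 also: 0% = growth equal to vehicle treated cultures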; details: S. cerevisiae cln2 rad14 strain, at 50.0 µM, stronger effect = higher value
How it was run: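 Yeast strain cln2 rad14, bearing defects in cell cycle control and DNA repair, serves as the test system; values reflect growth inhibition compared with vehicle.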

[5] = NCI Yeast Anticancer Drug Screen. Data for the bub3 strain (AID 167); details: S. cerevisiae bub3 mutant strain, at 50.0 µM, stronger effect = higher value
How it was run: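 Mutant yeast screening strain plus compound; vehicle-treated cultures serve as the 0% inhibition reference.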

[6] = NCI Yeast Anticancer Drug Screen. Data for the mlh1 rad18 strain (AID 175); details: S. cerevisiae mlh1 rad18 strain growth inhibition; at 50.0 µM; stronger effect = higher value
How it was run: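 Steps: expose repair-defective yeast to compound; measure growth; express inhibition against vehicle-treated controls.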

Measured: growth inhibition

CC(=O)Nc1ccc(/C=C2\CCOC2=O)cc1[N+](=O)[O-]
inactive: [1] 6.8% | [2] 8.2% | [3] 7.15% | [4] 57.5% | [5] 8% | [6] 3.6%

CN(C(=S)NNC(=O)C1CCC(=O)N1)c1ccccc1 (stereo not given)
inactive: [1] 23.2% | [2] -2% | [3] 3.3% | [4] 13.7% | [5] 21.4% | [6] 26.9%

CC(COc1ccccc1)OC(=O)CCl (stereo not given)
inactive: [1] 0.75% | [2] 5.6% | [3] -6.65% | [4] -16.9% | [5] -16.5% | [6] 27.6%

N#Cc1cccc(N2C(=O)c3c(c(-c4ccccc4)c(-c4ccc(Sc5ccc(-c6c(-c7ccccc7)c7c(c(-c8ccccc8)c6-c6ccccc6)C(=O)N(c6cccc(C#N)c6)C7=O)cc5)cc4)c(-c4ccccc4)c3-c3ccccc3)C2=O)c1
inactive: [1] -48.6% | [2] -44.2% | [3] -41% | [4] -14.8% | [5] -68.8% | [6] -60.8%

CCOc1ccc2ccccc2c1N
inactive: [1] 44% | [2] 15.4% | [3] 24.3% | [4] 4.8% | [5] 51.7% | [6] 46.7%

CC1=C(C(=O)N(C)c2ccc(Cl)c(C(=O)OC(C)C)c2)SCCO1
inactive: [1] -19.6% | [2] -50.8% | [3] -12.1% | [4] -6% | [5] -11.8% | [6] -28.1%

Cc1cc(C)c(C2[C@H]3C(=O)N(c4ccc(Cc5ccc(N6C(=O)[C@@H]7ON(c8ccccc8)C(c8c(C)cc(C)cc8C)[C@@H]7C6=O)cc5)cc4)C(=O)[C@H]3ON2c2ccccc2)c(C)c1 (stereo not given in full)
inactive: [1] 27.6% | [2] 31.8% | [3] 19.8% | [4] 25.2% | [5] 29.4% | [6] 24.2%

NNc1ccc(S(=O)(=O)O)cc1Cl
inactive: [1] 8.35% | [2] -14.4% | [3] 3.05% | [4] 4.7% | [5] 15.7% | [6] 2.45%

CC1(C)SC(N=C=Nc2ccccc2)CN1C=O (stereo not given)
inactive: [1] 8.55% | [2] 1.85% | [3] -14.4% | [4] -10.1% | [5] 9.5% | [6] -0.4%

Cc1ccc(S(=O)(=O)Nn2c(O)c(C#N)c(-c3ccc([N+](=O)[O-])cc3)c(C#N)c2=O)cc1
inactive: [1] 4.8% | [2] 6.9% | [3] -7.9% | [4] 15.6% | [5] -13.2% | [6] -8.8%

O=P(c1ccccc1)(c1ccccc1)C(O)c1ccc(F)cc1 (stereo not given)
inactive: [1] -11.6% | [2] -14.7% | [3] 7.4% | [4] 2.1% | [5] 1.4% | [6] -7.25%

O=C1Nc2ccc(Br)cc2C1(O)Cc1cccc([N+](=O)[O-])c1 (stereo not given)
inactive: [1] 7.35% | [2] 12.2% | [3] 13.5% | [4] 3.55% | [5] -12.9% | [6] 11.8%

CCN(CC)CCNc1ccc2ncn3c4c(OC)ccc(OC)c4c(=O)c1c23
inactive: [1] -21.1% | [2] -22.2% | [3] 0.9% | [4] 22.6% | [5] -47% | [6] 62.1%

Cc1ccc(/C=C/c2ccc3ccccc3c2)cc1
inactive: [1] -6.6% | [2] -9.3% | [3] 9.05% | [4] -14.6% | [5] -4.8% | [6] -3.85%

CC(CS(=O)(=O)Cc1ccccc1)C(N)=O (stereo not given)
inactive: [1] -4.8% | [2] 38.1% | [3] 14.3% | [4] 30.1% | [5] -9.95% | [6] -17.1%

COc1ccc(CNc2ccccc2)cc1OC
inactive: [1] -6% | [2] 7.95% | [3] -3% | [4] -33.6% | [5] -9.15% | [6] -40%

Cc1cc(N(CCC#N)CCC#N)ccc1/C(N=Nc1ccc(Cl)cc1)=N\NC(=O)c1ccccc1
inactive: [1] 1.3% | [2] -2.65% | [3] -0.5% | [4] -10.2% | [5] -7.3% | [6] -31.1%

CCOC(=O)C(C(=O)CC)C(=O)OCC
inactive: [1] 14.3% | [2] 11.3% | [3] 16.2% | [4] 7.65% | [5] 14.2% | [6] 13.4%

O=C(CNCc1ccccc1)NC(Cc1ccccc1)c1ccccc1 (stereo not given)
inactive: [1] 8.15% | [2] -14.3% | [3] 0.35% | [4] 16.9% | [5] 13.4% | [6] 20.9%

C1CNCCNCCN1
inactive: [1] 7.65% | [2] -1.05% | [3] 10.1% | [4] 21.1% | [5] 25.5% | [6] -4.3%
